The whole screen tested about 340,000 compounds, of which about 2,100 (0.62%) were called active. A selection follows. Entries with a potency or affinity are not part of this list. Values without a mark were called inactive.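 How the source made its calls: active means first-screen hits whose inhibition reached a set limit at any dose in the follow-up dose series; inconclusive means inhibition above the set first-screen limit but never retested; inactive means the rest.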

This assay deals with Rac GTPase-activating protein 1 (Homo sapiens) (UniProt Q9H0H5). The assay is described as follows: MgcRacGAP GTPase-activating activity inhibitors, confirmation, biochemical, ADP Hunter fluorescence, primary and confirmatory (AID 624330).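 Further: fluorescence reports GDP produced by GAP-driven GTP hydrolysis.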 As to conditions: MgcRacGAP-stimulated Rac1 GTP hydrolysis, at 30 µM, stronger effect = higher value, GST-tagged Rac1 F28L mutant substrate.
Sequence of Rac GTPase-activating protein 1 (Homo sapiens) (Q9H0H5 whole entry, looked up): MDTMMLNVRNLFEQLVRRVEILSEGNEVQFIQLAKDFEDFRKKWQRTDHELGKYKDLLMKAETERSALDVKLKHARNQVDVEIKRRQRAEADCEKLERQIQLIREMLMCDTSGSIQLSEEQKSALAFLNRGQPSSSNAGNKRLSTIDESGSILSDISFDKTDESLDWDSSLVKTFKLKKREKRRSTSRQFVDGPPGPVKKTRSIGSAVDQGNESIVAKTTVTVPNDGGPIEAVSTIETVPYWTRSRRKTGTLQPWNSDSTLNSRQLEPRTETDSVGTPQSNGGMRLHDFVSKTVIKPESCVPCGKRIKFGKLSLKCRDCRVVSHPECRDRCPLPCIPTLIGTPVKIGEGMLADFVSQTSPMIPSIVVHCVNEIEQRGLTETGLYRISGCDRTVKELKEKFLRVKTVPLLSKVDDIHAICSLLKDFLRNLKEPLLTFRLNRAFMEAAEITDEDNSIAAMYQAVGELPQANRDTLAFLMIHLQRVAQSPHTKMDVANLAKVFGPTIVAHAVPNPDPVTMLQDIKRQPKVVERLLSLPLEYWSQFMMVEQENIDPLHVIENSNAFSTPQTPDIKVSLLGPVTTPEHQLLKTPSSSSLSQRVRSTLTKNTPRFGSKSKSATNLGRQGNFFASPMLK
As to `Cc1cccc(C)c1-n1nnnc1C1(Nc2ccccc2)CCCCC1`, the inhibition is 8.6%.

On to `CN(C(=O)c1ccc(NC(=O)Cc2cccc(NC(=O)C3CCCN(C(=O)C4CCCC4)C3)c2)cc1)C1CCCC1` (centres undefined), for which the inhibition is 8.78%.

For the compound `COc1ccc(OCC(=O)N2CCCC(Nc3ccc(C)c(C)c3)C2)cc1` (centres undefined), the inhibition was 14.3%.

Consider `COc1ccc(NC2CCCN(C(=O)c3cccnc3)C2)cc1` (centres undefined), for which the inhibition was 26.2%.

Turning to `Cc1ccc(C(=O)N2CCCC(Nc3ccc(C(C)C)cc3)C2)cn1` (centres undefined), the inhibition was 7.62%.

On to `COc1ccc(C(=O)N2CCCC(Nc3ccc(C(C)C)cc3)C2)c(OC)n1` (centres undefined), for which the inhibition is 2.96%.

Take `COc1cc(OC)cc(C(=O)NCC2CCCN(C(=O)c3csc(C(C)C)n3)C2)c1` (centres undefined): the inhibition was 8.24%.

With `CC(=O)c1ccc(C(=O)N2CCCC(Nc3ccc(C(C)C)cc3)C2)s1` (centres undefined), the inhibition was -45.7%.

`CC(=O)c1ccc(OCC(=O)N2CCCC(Nc3ccc(C)c(C)c3)C2)cc1` (centres undefined): the inhibition is 14.3%.

Regarding `CC(=O)c1ccc(C(=O)N2CCCC(Nc3ccccc3)C2)s1` (centres undefined), the inhibition was 7.53%.

`CC(C)(C)c1ccc(C(=O)NCCCN2CCN(CCCNC(=O)c3ccc(C(C)(C)C)cc3)CC2)cc1`: the inhibition was 0.51%.

For `COC(=O)C1=C(O)C(C(=O)OC)C(c2ccc(C)cc2)C(C#N)(C#N)C1c1ccc(C)cc1` (centres undefined), the inhibition was 6.45%.

For `COc1ccc(/C=C/C(=O)Nc2cc(C(F)(F)F)ccc2Cl)cc1`, the inhibition is 0.39%.

As for `CCOC(=O)C1=C(C)NC(C)=C(C(=O)OCC)C1c1cccc([N+](=O)[O-])c1`, the inhibition was 10.8%.

`O=C(c1cccc(N2CCCC2=O)c1)N1CCN(c2ccccc2)CC1`: the inhibition is 10.3%.

For `COCCN(C(=O)Cc1coc2cc(C)c(C)cc12)c1c(N)n(Cc2ccccc2)c(=O)[nH]c1=O`, the inhibition is 0.31%.

With `CCCC(C(=O)N(C)CC(=O)Nc1ccc(N2CCOCC2)cc1)c1ccccc1` (centres undefined), the inhibition is 7.2%.

Turning to `CCNC(=S)N(Cc1cc2c(C)ccc(C)c2[nH]c1=O)C1CCCC1`, the inhibition is 3.17%.

As to `COc1ccc(C(=O)N2CCCC(Nc3ccc(C)c(C)c3)C2)cc1` (centres undefined), the inhibition is 16.9%.

For `COc1ccc(C(=O)N2CCCC(Nc3ccc(F)cc3)C2)c(OC)c1` (centres undefined), the inhibition is 5.24%.

On to `Cc1cc(C(=O)N2CCCC(Nc3ccccc3)C2)c2ccc(F)cc2n1` (centres undefined), for which the inhibition was 12.7%.

With `COc1ccc(NC2CCCN(C(=O)C3(C)CCCCC3)C2)cc1OC` (centres undefined), the inhibition is -45.5%.

Regarding `Cc1nc(C(=O)N2CCCC(Nc3ccc(C)c(C)c3)C2)cs1` (centres undefined), the inhibition is 13.6%.

On to `COc1ccc(NC2CCCN(C(=O)c3ccc4[nH]c(C)c(C)c4c3)C2)cc1OC` (centres undefined), for which the inhibition was 12.8%.

As for `CSc1nc(C(=O)N2CCCC(Nc3ccc(C)c(C)c3)C2)cs1` (centres undefined), the inhibition is 13.4%.

On to `COc1ccc(NC2CCCN(C(=O)CSc3ccncc3)C2)cc1` (centres undefined), for which the inhibition was 31.3%.

In the case of `CC(CC(=O)Nc1ccc(S(=O)(=O)N2CCOCC2)cc1)c1ccccc1` (centres undefined), the inhibition is 3.54%.

With `Cc1cc(Cl)ccc1NC(=S)N1CCN(C(=O)c2ccco2)CC1`, the inhibition is 5.96%.

Take `Cc1ccc(S(=O)(=O)NN=Cc2c(O)ccc3ccccc23)cc1`: the inhibition is 11.4%.

Consider `O=C(NCCc1ccccc1)C1CCC(CNS(=O)(=O)c2ccc(F)cc2)CC1` (centres undefined), for which the inhibition is 6.44%.

Consider `O=C(CSc1nnc(CNC(=O)c2ccco2)o1)Nc1ccc(F)cc1`, for which the inhibition was -2.84%.

`Cc1ccc(N/C(CSC(N)=O)=N/S(=O)(=O)c2ccccc2)cc1`: the inhibition is 4.14%.

`Cc1cc(C=O)c(C)n1-c1cc(C(F)(F)F)ccc1N1CCOCC1`: the inhibition was 5.1%.

On to `CCn1nc(C)cc1C(=O)N1CCCC(Nc2ccc(C(C)C)cc2)C1` (centres undefined), for which the inhibition is 9.28%.

Regarding `CCn1nc(CC(C)C)cc1C(=O)N1CCCC(Nc2ccc(F)cc2)C1` (centres undefined), the inhibition is 1.25%.

For the compound `CCN(CC)c1ccc(S(=O)(=O)N2CCOCC2)cc1NC(=O)C1CC1`, the inhibition was 6.61%.

Turning to `Cc1ncc(S(=O)(=O)C(C)(C)C)c(N)n1`, the inhibition was 4.93%.

For `O=C(COC(=O)/C=C/c1cccs1)NC(=O)Cc1ccccc1`, the inhibition was 9.86%.

With `Nc1ccccc1SC/C=C/CSc1ccccc1N`, the inhibition was 17.8%.

`Nc1ccccc1SCc1ccccc1`: the inhibition is 3.68%.

Consider `CC1(C)CC(=O)C2=C(C1)NC(=O)NC2c1ccc(Cl)cc1` (centres undefined), for which the inhibition was 9.51%.

As to `COc1ccc(NC(=O)C2CC(c3ccc(Cl)cc3)=NO2)cc1OC` (centres undefined), the inhibition was -3.14%.

For `COC(=O)C1CCN(C(=O)Cn2nnc(-c3ccccc3)n2)CC1`, the inhibition was 5.24%.

Consider `CN(C)c1ccc(/C=C2\CCC/C(=C\c3ccccc3)C2=O)cc1`, for which the inhibition is 10.2%.

Consider `CC(C)/C=C1\CC/C(=C\c2ccc(N(C)C)cc2)C1=O`, for which the inhibition is 6.52%.

In the case of `Cc1ccc(S(=O)(=O)N2CCCCC2)cc1NC(=O)CSc1nnc(C2CC2)n1N`, the inhibition was 4.18%.

Turning to `Cc1cc(C(=O)NCC(=O)OCC(=O)NCCc2ccccc2)ccc1[N+](=O)[O-]`, the inhibition is -1.11%.

With `COc1ccc(F)cc1C(=O)C1CCCN(Cc2ccc3c(c2)OCCO3)C1` (centres undefined), the inhibition is 4.09%.

For the compound `CC(C)NC(=O)C1CCN(Cc2cccc(OCc3ccccc3)c2)CC1`, the inhibition was 6.52%.

As for `COc1ccc(-c2n[nH]c(C)c2-c2cnn(-c3ccccc3)c2)c(O)c1C`, the inhibition is 6.48%.

With `COc1ccc(-c2onc(C)c2-c2cnn(-c3ccccc3)c2)c(O)c1C`, the inhibition is 5.03%.

`CC(C)(C)NC(=O)COc1coc(CN2CCN(Cc3ccccc3)CC2)cc1=O`: the inhibition is -6.74%.

Take `Cc1ccc(OCC(=O)Nc2ccc(N3CCCC3)cc2)cc1C`: the inhibition is 7%.

On to `CCN(CC)c1ccc(S(=O)(=O)N2CCOCC2)cc1NC(=O)CSc1ccccc1`, for which the inhibition is 1.35%.

With `CCN(CC)c1ccc(S(=O)(=O)N2CCOCC2)cc1NC(=O)CN1CCc2ccccc2C1`, the inhibition is 6.44%.

On to `Cc1ccc(F)cc1NC(=O)CN1CCN(Cc2ccccc2)CC1`, for which the inhibition is -0.43%.

As for `Cc1ccc(S(=O)(=O)N(C)C)cc1NC(=O)CN1CCCC1`, the inhibition was 3.96%.

Take `Cc1ccc(S(=O)(=O)N(C)C)cc1NC(=O)CN1CCN(Cc2ccccc2)CC1`: the inhibition is 1.33%.

As for `Cc1ccc(S(=O)(=O)N2CCOCC2)cc1NC(=O)CN1CCN(C)CC1`, the inhibition is 4%.

Usually inhibition stands for the relative decrease from the control value, in per cent.

The values are drawn from PubChem BioAssay AID624330 (Southern Research Specialized Biocontainment Screening …, 2012).
